The campaign covered roughly 5,500 compounds. About 2,000 (36%) were called active. Another 18% or so got no clear call; they are omitted. Cut-off read from the data, not from the text of the source: active = normalized growth mostly below about 0.91 (no sharp cut-off); inconclusive = no clear call, values can overlap the other calls; inactive = mostly above about 0.92. The list shows a part of the results.
Assay: chemical genetic growth profiling, strain panel (AID 1159580);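 note: tested at 20 µM; growth read once vehicle control cultures reached saturation at 30 °C; 1 = growth at the plate median or of vehicle wells; lower values mean less growth of the strain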
Conditions: growth OD

Measured: normalized growth

CC(Cc1cccc(C(F)(F)F)c1)NCCOC(=O)c1ccccc1 (configuration not stated)
active: S. cerevisiae deletion strains, locus YLR262C, strain YPT6 (second series), hits give low values 0.785 | S. cerevisiae deletion strains, locus YLR342W, strain FKS1 (second series), hits give low values 0.745 | S. cerevisiae deletion strains, locus YLR342W, strain FKS1, hits give low values 0.88 | S. cerevisiae deletion strains, locus YOR270C, strain vph1, hits give low values 0.72 | S. cerevisiae deletion strains, locus YPL051W, strain arl3, hits give low values 0.904
inactive: S. cerevisiae deletion strains, locus YJR075W, strain HOC1, hits give low values 0.886 | S. cerevisiae deletion strains, locus YKL009W, strain mrt4, hits give low values 0.974 | S. cerevisiae deletion strains, locus YKL068W, hits give low values 1.01 | S. cerevisiae deletion strains, locus YKL085W, strain MDH1 (second series), hits give low values 0.998 | S. cerevisiae deletion strains, locus YKL085W, strain MDH1, hits give low values 0.998 | S. cerevisiae deletion strains, locus YKL160W, strain elf1, hits give low values 0.946 | S. cerevisiae deletion strains, locus YKL190W, strain CNB1, hits give low values 0.982 | S. cerevisiae deletion strains, locus YKR001C, strain vps1, hits give low values 1.03 | S. cerevisiae deletion strains, locus YKR026C, strain gcn3, hits give low values 0.987 | S. cerevisiae deletion strains, locus YKR091W, strain srl3, hits give low values 1 | S. cerevisiae deletion strains, locus YLL001W, strain dnm1, hits give low values 0.935 | S. cerevisiae deletion strains, locus YLL026W, hits give low values 0.933 | S. cerevisiae deletion strains, locus YLL041C, strain sdh2, hits give low values 0.993 | S. cerevisiae deletion strains, locus YLR027C, strain aat2, hits give low values 0.93 | S. cerevisiae deletion strains, locus YLR039C, strain RIC1, hits give low values 1.02 | S. cerevisiae deletion strains, locus YLR058C, strain SHM2, hits give low values 0.967 | S. cerevisiae deletion strains, locus YLR102C, strain apc9, hits give low values 1.02 | S. cerevisiae deletion strains, locus YLR113W, strain HOG1, hits give low values 1 | S. cerevisiae deletion strains, locus YLR221C, strain rsa3, hits give low values 0.956 | S. cerevisiae deletion strains, locus YLR258W, strain gsy2, hits give low values 0.974 | S. cerevisiae deletion strains, locus YLR262C, strain YPT6, hits give low values 1.01 | S. cerevisiae deletion strains, locus YLR268W, strain sec22, hits give low values 0.992 | S. cerevisiae deletion strains, locus YLR320W, strain mms22, hits give low values 0.913 | S. cerevisiae deletion strains, locus YLR330W, strain CHS5, hits give low values 0.991 | S. cerevisiae deletion strains, locus YLR357W, strain rsc2, hits give low values 0.987 | S. cerevisiae deletion strains, locus YLR370C, strain arc18, hits give low values 0.931 | S. cerevisiae deletion strains, locus YLR371W, strain rom2, hits give low values 1.02 | S. cerevisiae deletion strains, locus YLR384C, strain iki3, hits give low values 0.988 | S. cerevisiae deletion strains, locus YLR418C, strain cdc73, hits give low values 0.978 | S. cerevisiae deletion strains, locus YML016C, strain PPZ1, hits give low values 0.989 | S. cerevisiae deletion strains, locus YML032C, strain rad52, hits give low values 0.941 | S. cerevisiae deletion strains, locus YML120C, strain ndi1, hits give low values 0.953 | S. cerevisiae deletion strains, locus YML124C, strain tub3, hits give low values 1.02 | S. cerevisiae deletion strains, locus YMR058W, strain fet3, hits give low values 0.905 | S. cerevisiae deletion strains, locus YMR078C, strain ctf18, hits give low values 1.02 | S. cerevisiae deletion strains, locus YMR125W, strain sto1, hits give low values 0.97 | S. cerevisiae deletion strains, locus YMR129W, hits give low values 0.985 | S. cerevisiae deletion strains, locus YMR205C, strain PFK2, hits give low values 0.961 | S. cerevisiae deletion strains, locus YMR223W, strain ubp8, hits give low values 0.947 | S. cerevisiae deletion strains, locus YMR231W, strain pep5, hits give low values 1 | S. cerevisiae deletion strains, locus YMR263W, strain SAP30, hits give low values 0.962 | S. cerevisiae deletion strains, locus YMR307W, strain GAS1, hits give low values 0.955 | S. cerevisiae deletion strains, locus YNL067W, strain RPL9B, hits give low values 0.923 | S. cerevisiae deletion strains, locus YNL071W, strain lat1, hits give low values 0.996 | S. cerevisiae deletion strains, locus YNL128W, strain TEP1, hits give low values 0.951 | S. cerevisiae deletion strains, locus YNL153C, strain GIM3, hits give low values 0.938 | S. cerevisiae deletion strains, locus YNL183C, strain NPR1, hits give low values 0.895 | S. cerevisiae deletion strains, locus YNL209W, strain ssb2, hits give low values 0.963 | S. cerevisiae deletion strains, locus YNL233W, strain BNI4, hits give low values 0.877 | S. cerevisiae deletion strains, locus YNL248C, strain rpa49, hits give low values 0.906 | S. cerevisiae deletion strains, locus YNL250W, strain rad50, hits give low values 1.03 | S. cerevisiae deletion strains, locus YNL271C, strain bni1, hits give low values 1.01 | S. cerevisiae deletion strains, locus YNL298W, strain CLA4, hits give low values 1.01 | S. cerevisiae deletion strains, locus YNL307C, strain MCK1, hits give low values 0.974 | S. cerevisiae deletion strains, locus YNL322C, strain KRE1 (second series), hits give low values 1.01 | S. cerevisiae deletion strains, locus YNL322C, strain KRE1, hits give low values 1.01 | S. cerevisiae deletion strains, locus YNR049C, strain mso1, hits give low values 0.998 | S. cerevisiae deletion strains, locus YNR052C, strain pop2, hits give low values 0.921 | S. cerevisiae deletion strains, locus YOL006C, strain TOP1, hits give low values 0.605 | S. cerevisiae deletion strains, locus YOL012C, strain htz1 0.888 | S. cerevisiae deletion strains, locus YOL147C, strain pex11, hits give low values 1.01 | S. cerevisiae deletion strains, locus YOR001W, strain rrp6, hits give low values 0.92 | S. cerevisiae deletion strains, locus YOR061W, strain CKA2, hits give low values 0.994 | S. cerevisiae deletion strains, locus YOR069W, strain VPS5, hits give low values 0.995 | S. cerevisiae deletion strains, locus YOR070C, strain gyp1, hits give low values 0.985 | S. cerevisiae deletion strains, locus YOR080W, strain dia2, hits give low values 0.971 | S. cerevisiae deletion strains, locus YOR083W, strain WHI5, hits give low values 0.913 | S. cerevisiae deletion strains, locus YOR106W, strain vam3, hits give low values 0.906 | S. cerevisiae deletion strains, locus YOR136W, strain idh2, hits give low values 1.01 | S. cerevisiae deletion strains, locus YOR144C, strain elg1, hits give low values 1.02 | S. cerevisiae deletion strains, locus YOR184W, strain ser1, hits give low values 1.01 | S. cerevisiae deletion strains, locus YOR231W, strain MKK1, hits give low values 0.979 | S. cerevisiae deletion strains, locus YOR265W, strain rbl2, hits give low values 0.975 | S. cerevisiae deletion strains, locus YOR290C, strain snf2, hits give low values 0.975 | S. cerevisiae deletion strains, locus YOR316C, strain cot1, hits give low values 1.03 | S. cerevisiae deletion strains, locus YPL055C, strain LGE1, hits give low values 0.954 | S. cerevisiae deletion strains, locus YPL078C, strain atp4, hits give low values 0.944 | S. cerevisiae deletion strains, locus YPL106C, strain sse1, hits give low values 0.975 | S. cerevisiae deletion strains, locus YPL240C, strain hsp82, hits give low values 0.98 | S. cerevisiae deletion strains, locus YPL241C, strain CIN2, hits give low values 0.995 | S. cerevisiae deletion strains, locus YPL256C, strain CLN2, hits give low values 0.969 | S. cerevisiae deletion strains, locus YPR119W, strain clb2, hits give low values 1.02 | S. cerevisiae deletion strains, locus YPR141C, strain kar3, hits give low values 1.02 | S. cerevisiae deletion strains, locus YPR163C, strain tif3, hits give low values 0.928 | S. cerevisiae deletion strains, locus YPR167C, strain met16, hits give low values 1 | S. cerevisiae deletion strains, strain wtn01, hits give low values 0.978 | S. cerevisiae strains, strain wild type, hits give low values 0.955

Source: PubChem BioAssay AID1159580 (chemical genetic matrix, 2015)
